Screening data deposited in PubChem BioAssay by National Center for Advancing Translational Sciences (NCATS).
BAZ2B block – BAZ2B (human) inhibition; AID 504333; Potency, µM (doses to about 114 µM), most hits filed as inhibitors; AlphaScreen BAZ2B-H3K14Ac peptide displacement; Q9UIF8; 4.4% of 360,000 active; also: nearly all actives have a fitted effect of over 60% in size
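Complex of BAZ2B and biotin-H3K14Ac (50 nM apiece) forms over 30 min at RT, then faces library compounds up to 110 uM for another 30 min; AlphaScreen beads added, 20 min dark incubation, luminescence read.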
G9a inh – G9a (human) methyltransferase inhibition. 8.8% of 350,000 active. Q96KQ7. G9a H3K9 monomethylation, AlphaScreen, 2 h. Potency, µM (titrated, usually from 102 µM), hits mostly inhibitors; also: nearly all actives have a fitted effect of over 75% in size
Target sequence (Q96KQ7 913-1193 limits assumed): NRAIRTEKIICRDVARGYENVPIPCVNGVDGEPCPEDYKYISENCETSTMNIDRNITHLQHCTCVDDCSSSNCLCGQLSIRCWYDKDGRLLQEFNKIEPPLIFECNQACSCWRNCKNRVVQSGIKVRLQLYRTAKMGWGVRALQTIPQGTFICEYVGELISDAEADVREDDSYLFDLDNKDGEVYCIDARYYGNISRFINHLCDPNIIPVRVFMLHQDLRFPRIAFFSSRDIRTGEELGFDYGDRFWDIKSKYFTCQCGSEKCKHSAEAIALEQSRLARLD
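Using a bead-based AlphaScreen, monomethylated H3K9 product from 2 h room-temperature reactions (G9a 20 nM, peptide 500 nM, SAM 20 uM) was detected with 0.5 ug/mL rabbit anti-H3K9me1 antibody.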
HP1b chromo inh – blocks HP1-beta chromodomain binding to methylated histone tails; P83916; AlphaScreen HP1-beta / biotin-H3K9me3 peptide binding; Potency, µM (doses to about 114 µM), most hits filed as inhibitors; 0.56% of 390,000 active; AID 540317; also: nearly all actives have a fitted effect of over 70% in size
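Compound inhibition of the preformed complex between 50 nM HP1-beta and 50 nM biotinylated H3K9me3 peptide was read by AlphaScreen. Buffer was PBS pH 7.4 with 0.01% Tween-20. Incubations ran 30 min at room temperature, with 10 ug/mL donor/acceptor beads.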
PLK1 PBD block – blocks phosphopeptide binding to human PLK1 polo-box domain | P53350 | Potency, µM, actives largely listed as inhibitors | 2.8% of 360,000 active | Plk1 PBD binding of FITC phosphopeptide, fluorescence polarization; also: series mostly up to about 57 µM; nearly all actives have a fitted effect of over 65% in size
JMJD2A Tudor inh – inhibitors of human JMJD2A Tudor domain. O75164. AlphaScreen JMJD2A-Tudor / H3K4me3 peptide binding. Potency, µM (series often up to 114 µM), usual class: inhibitors. 4.4% of 390,000 active; also: nearly all actives have a fitted effect of over 50% in size
PI5P4Ka inh – inhibitors of human PI5P4K alpha. PI5P4Kalpha enzyme, ADP-Glo luminescence, 60 min; stronger effect = lower value. P48426. 1.2% of 330,000 active. AID 652105. max response, %; active = max response of -50% or lower; inconclusive = between -30% and -50%; inactive = -30% or higher; also: value at the top dose of about 77 µM
Target sequence (P48426 whole entry, looked up): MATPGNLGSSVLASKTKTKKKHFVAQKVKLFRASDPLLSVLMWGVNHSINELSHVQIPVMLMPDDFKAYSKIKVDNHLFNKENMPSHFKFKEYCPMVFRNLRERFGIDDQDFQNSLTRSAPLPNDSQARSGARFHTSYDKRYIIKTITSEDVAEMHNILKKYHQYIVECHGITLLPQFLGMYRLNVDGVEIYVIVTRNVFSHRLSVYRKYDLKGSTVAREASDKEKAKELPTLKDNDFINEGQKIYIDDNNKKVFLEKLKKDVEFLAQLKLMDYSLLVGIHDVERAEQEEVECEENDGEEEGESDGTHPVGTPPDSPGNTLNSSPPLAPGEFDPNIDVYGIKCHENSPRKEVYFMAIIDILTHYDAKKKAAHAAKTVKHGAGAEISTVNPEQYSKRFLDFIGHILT
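Luminescence from ADP-Glo served as readout of PI5P4Kalpha activity in a qHTS format. Reaction: enzyme, substrate, compound, ATP at 5 microM final, 60 min at RT.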
Hits are given with their value; [ ] = another dose, or the depositor's remark. Sampled rows, rich in hits. Any-hit rate of the full collection: about 12%. Unless noted, calls follow the shape of the dose curve; as a rule, active = well fitted curve in the direction sought with a large enough effect; inconclusive = small, poorly fitted or top-dose-only effect, or another doubt; inactive = no such curve, though single readings can be large; an effect the other way counts as inactive or inconclusive.

CNC(=O)COC(=O)c1c2c(nc3ccccc13)CCC2 was read as BAZ2B block 50µM, HP1b chromo inh inactive, PLK1 PBD block inactive, JMJD2A Tudor inh inconclusive and PI5P4Ka inh inconclusive.
For COc1ccc(Cn2c(NCC(C)C)nc3c2c(=O)n(C)c(=O)n3C)cc1 the results were BAZ2B block inactive, G9a inh inactive, HP1b chromo inh inactive and JMJD2A Tudor inh inactive.
`CCOC(=O)c1c(NC(=O)c2cc(CC(C)C)on2)sc(C(C)=O)c1C` gave BAZ2B block inactive, G9a inh 7.94µM, HP1b chromo inh inactive, PLK1 PBD block inconclusive, JMJD2A Tudor inh inactive and PI5P4Ka inh inactive.
For O=[N+]([O-])c1cccc(-c2ccc(C(=S)N3CCN(c4ccc(F)cc4)CC3)o2)c1 the results were BAZ2B block 35.5µM, G9a inh inconclusive, HP1b chromo inh inconclusive, PLK1 PBD block inactive, JMJD2A Tudor inh inconclusive and PI5P4Ka inh inactive.
Screening CCOC(=O)c1ccc(NC(=O)c2nc[nH]c2C(=O)NC)cc1 returned BAZ2B block inconclusive, G9a inh inconclusive, HP1b chromo inh inactive, PLK1 PBD block inactive, JMJD2A Tudor inh inconclusive and PI5P4Ka inh inactive.
`COC(=O)C1CSc2[nH]c(=O)sc2C1c1ccccc1` (centres undefined) gave BAZ2B block inactive, G9a inh 56.2µM, HP1b chromo inh inconclusive, PLK1 PBD block 26.7µM and JMJD2A Tudor inh inactive.
`COc1cccc(CNCCSc2nnnn2C)c1OCc1ccc(Cl)cc1` gave BAZ2B block inactive, G9a inh inactive, HP1b chromo inh inactive and JMJD2A Tudor inh inactive.
CC(C)Cn1c(-c2ccc(Br)cc2)c[nH]c1=S was read as BAZ2B block inconclusive, G9a inh 0.891µM, HP1b chromo inh inconclusive, PLK1 PBD block 16.8µM, JMJD2A Tudor inh 50.1µM and PI5P4Ka inh inactive.
For COc1ccc(-n2c(-c3ccccc3)nnc2-c2ccc(Cl)cc2)cc1 the results were BAZ2B block inactive, G9a inh inactive, HP1b chromo inh inactive, PLK1 PBD block inactive, JMJD2A Tudor inh inactive and PI5P4Ka inh inactive.
Screening N#Cc1c2c(c(Nc3ccc(O)cc3)n3c1nc1ccccc13)CCC2 returned BAZ2B block inactive, G9a inh 1.3µM, HP1b chromo inh inactive, PLK1 PBD block inactive, JMJD2A Tudor inh inactive and PI5P4Ka inh inactive.
[O-][N+](=Cc1ccccc1)c1ccc(Cl)cc1 was read as HP1b chromo inh inactive, PLK1 PBD block 21.2µM, JMJD2A Tudor inh inactive and PI5P4Ka inh inactive.
O=C(Nc1cccc(C(F)(F)F)c1)c1ccc2c(c1)nnn2C1CCCC1 was read as BAZ2B block inactive, G9a inh inactive, HP1b chromo inh inactive and JMJD2A Tudor inh inactive.
`COc1ccc(C2C(C#N)=C(N)SC(N)=C2C#N)cc1OC` gave BAZ2B block inactive, G9a inh inconclusive, HP1b chromo inh inactive, PLK1 PBD block inactive, JMJD2A Tudor inh 56µM and PI5P4Ka inh -60.
COC(=O)C(NS(=O)(=O)c1ccc(C)cc1)c1ccccc1 (centres undefined) was read as BAZ2B block inactive, G9a inh inactive, HP1b chromo inh inactive, PLK1 PBD block inactive, JMJD2A Tudor inh inactive and PI5P4Ka inh inactive.
Screening Cc1c(C(=O)O)sc2nc(/C=C/c3cccc(F)c3)[nH]c(=O)c12 returned BAZ2B block inconclusive, G9a inh inactive, HP1b chromo inh inactive, PLK1 PBD block inactive, JMJD2A Tudor inh inactive and PI5P4Ka inh -55.
For CCS(=O)(=O)n1c(Cc2cccs2)nc2ccccc21 the results were BAZ2B block inactive, G9a inh inactive[2.33 µM], HP1b chromo inh inactive, PLK1 PBD block inactive, JMJD2A Tudor inh inactive and PI5P4Ka inh inactive.
CN(CC(=O)Nc1ccc(N2CCOCC2)cc1)C(=O)c1cn(-c2ccccc2)nc1-c1ccccc1 was read as BAZ2B block inactive, G9a inh inconclusive, HP1b chromo inh inactive, PLK1 PBD block inactive, JMJD2A Tudor inh inactive and PI5P4Ka inh inactive.
For CCN(CC(=O)Nc1ccc(C#N)cc1)CC(=O)Nc1ccc2c(c1)OCCO2 the results were PLK1 PBD block inactive and PI5P4Ka inh inactive.
`COCC(C)N1CCC(Oc2ccc(C(=O)N3CCCC3)cc2)CC1` (centres undefined) gave BAZ2B block inactive, G9a inh inactive, HP1b chromo inh inactive, PLK1 PBD block inactive, JMJD2A Tudor inh inactive and PI5P4Ka inh inactive.
For COc1ccc(Nc2ncnc3c2cnn3Cc2ccccc2)cc1 the results were BAZ2B block 79µM, G9a inh 50µM, HP1b chromo inh inactive, PLK1 PBD block inactive and JMJD2A Tudor inh 89µM.
COc1ccc(N=C2NC(=O)/C(=C\c3ccco3)S2)cc1 was read as BAZ2B block 28µM, G9a inh inconclusive, HP1b chromo inh inconclusive, PLK1 PBD block inactive, JMJD2A Tudor inh inconclusive and PI5P4Ka inh -59.
`COc1ccc(-c2cc(C(=O)Nc3sc4c(c3C#N)CCCC4)c3ccccc3n2)cc1` gave BAZ2B block inactive, G9a inh inactive, HP1b chromo inh inactive, PLK1 PBD block inactive, JMJD2A Tudor inh inactive and PI5P4Ka inh inactive.
`CCC(=O)NC(c1ccccc1OC)c1ccc2cccnc2c1O` (centres undefined) gave BAZ2B block 25µM, G9a inh inactive, HP1b chromo inh inactive, PLK1 PBD block inactive and JMJD2A Tudor inh 56µM.
`COC(=O)CCSCc1cn2cc(Cl)ccc2n1` gave BAZ2B block inactive, G9a inh 40µM, HP1b chromo inh inactive, PLK1 PBD block inactive, JMJD2A Tudor inh inactive and PI5P4Ka inh inactive.
CN(Cc1c(F)cccc1Cl)C(=O)c1ccc(NS(=O)(=O)c2ccc3[nH]c(=O)[nH]c3c2)cc1 was read as BAZ2B block inactive, G9a inh inconclusive, HP1b chromo inh inactive, PLK1 PBD block inactive, JMJD2A Tudor inh inactive and PI5P4Ka inh inactive.
`CN(C)c1ccc2cc(S(=O)(=O)O)cc(O)c2c1` gave HP1b chromo inh inconclusive, PLK1 PBD block inconclusive, JMJD2A Tudor inh 50µM and PI5P4Ka inh inconclusive.
Screening Cc1ccc(S(=O)(=O)CCC(=O)N(CCCN2CCOCC2)c2nc3ccccc3s2)cc1 returned BAZ2B block inactive, G9a inh 45µM, HP1b chromo inh inactive, PLK1 PBD block inactive, JMJD2A Tudor inh inactive and PI5P4Ka inh inactive.
